# PubChem BioAssay (NCATS)
# Records with an inconclusive call do not appear. A call without a number means that no potency is given here. The source made the active and inactive calls. The call rests on the fitted dose curve; in most records, active means well fitted curve in the direction sought with a large enough effect; inconclusive means small, poorly fitted or top-dose-only effect, or another doubt; inactive means no such curve, though single readings can be large; an effect the other way counts as inactive or inconclusive.
# Key:
# [1] = P-glycoprotein substrates identified in KB-3-1 adenocarcinoma cell line, qHTS therapeutic library screen (AID 1346986); further: nearly all actives have a fitted effect of over 60% in size;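 further: potency is for cytotoxicity meaning loss of cell viability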
# Procedure, shortened: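 Using luminescence to quantify ATP, parental and P-gp-overexpressing KB cells were compared after 72 h compound titration. KB-8-5-11 was also run with the P-gp inhibitor tariquidar.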
# [2] = P-glycoprotein substrates identified in KB-8-5-11 adenocarcinoma cell line, qHTS therapeutic library screen (AID 1346987); further: nearly all actives have a fitted effect of over 65% in size
# Procedure, shortened: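 Human cervical adenocarcinoma KB-8-5-11 cells, selected in colchicine to over-express P-gp and assayed without it, were exposed for 72 h to titrated compounds. An ATP-based luminescent viability signal gave AC50.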
# [3] = test system: Zika virus NS2B-NS3 protease (linked construct); assay: Confirmatory screen NINDS AMC qHTS for Zika virus inhibitors (AID 1347152); further: nearly all actives have a fitted effect of over 70% in size
# Procedure, shortened: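 IC50s from 4-parameter Hill fits of percent inhibition, based on AMC fluorescence gain (340/450 nm) over 15 min with 10 microM Bz-Nle-KRR-AMC. Enzyme: 1 nM linked NS2B-NS3 in Tris-HCl pH 8.0; 15-min compound preincubation.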
# Potency means the concentration at half of the fitted maximal effect.
structure (smiles),measurement,setting,value
C=C1C(=O)OC2/C=C(\CO)CC/C=C(\C=O)C(O)C(OC(=O)C(C)CC)C12 (centres undefined),Potency,[1],inactive
same,Potency,[2],inactive
CN(C)c1cccc(Oc2cnc(Nc3cccc(O)c3)nc2)c1,Potency,[1],inactive
same,Potency,[2],inactive
O=C(c1cc(Cc2n[nH]c(=O)c3ccccc23)ccc1F)N1CCCNCC1,Potency,[1],inactive
same,Potency,[2],inactive
C[C@@H]1O[C@@H](O[C@H]2[C@@H]3C=CO[C@@H](O[C@@H]4O[C@H](CO)[C@@H](O)[C@H](O)[C@H]4O)[C@@H]3[C@@]3(CO)O[C@@H]23)[C@H](O)[C@H](OC(=O)/C=C/c2ccccc2)[C@H]1O,Potency,[1],inactive
same,Potency,[2],inactive
CC(=O)O[C@H]1CC[C@]2(C)[C@H]3CC[C@]4(C)Oc5oc(C)cc(=O)c5C[C@H]4[C@]3(C)CC[C@H]2C1(C)C,Potency,[1],inactive
same,Potency,[2],inactive
COCCCNC(=O)c1ccc(Cn2c(=O)c3ccccc3n(Cc3ccc(C(C)C)cc3)c2=O)cc1,Potency,[1],inactive
same,Potency,[2],inactive
O=C(Cc1c(F)cccc1F)Nc1cc(OCc2ccc(Cl)cc2)ccn1,Potency,[1],inactive
same,Potency,[2],inactive
CC(C)(CO)c1cc2cc(NC(=O)C3(c4ccc5c(c4)OC(F)(F)O5)CC3)c(F)cc2n1CC(O)CO (centres undefined),Potency,[1],inactive
same,Potency,[2],inactive
C=CCCN1CCC2(CC1)CN(C(=O)c1c(F)cccc1F)c1ccc(Cl)cc12,Potency,[1],inactive
same,Potency,[2],inactive
CN1CCN(c2ccc(-c3cccc(CN4CCOCC4)c3)cc2NC(=O)c2c[nH]c(=O)cc2C(F)(F)F)CC1,Potency,[1],inactive
same,Potency,[2],inactive
COc1ccc(S(=O)(=O)N2CCC[C@H]2C(=O)Nc2cc(C)cc(C)c2)cc1,Potency,[1],inactive
same,Potency,[2],inactive
C=C(C)C1=C[C@@]2(C)C(=CC1=O)CC[C@@H](O)[C@@H]2C,Potency,[1],inactive
same,Potency,[2],inactive
CN(CC1COCCO1)S(=O)(=O)Nc1ccc2ccc3ncc(-c4cnn(C)c4)cc3c(=O)c2c1 (centres undefined),Potency,[1],11.6 µM (active)
same,Potency,[2],14.6 µM (active)
Fc1ccc(-c2nc(-c3ccccc3F)[nH]c2-c2ccncc2)cc1,Potency,[1],inactive
same,Potency,[2],inactive
Cc1c(F)ccc(C(=O)Nc2cc([N+](=O)[O-])ccc2N2CCN(C)CC2)c1Cl,Potency,[1],inactive
same,Potency,[2],inactive
CC1OC2OC(=O)C3(C)CC4C5(CO5)C5=CC(=O)OC(C)(C)C5=CC(=O)C4(C)C(C1=O)C23 (centres undefined),Potency,[1],inactive
same,Potency,[2],inactive
NC(=O)c1cccc2[nH]c(-c3ccc(C4CCCN4)cc3F)nc12 (centres undefined),Potency,[1],inactive
same,Potency,[2],inactive
O=c1cc(N2CCN(c3cccc(C(F)(F)F)c3)CC2)[nH]c(=O)n1C1CCCCC1,Potency,[1],inactive
same,Potency,[2],inactive
CCOc1ccc(-n2c(C(C)N(Cc3cccnc3)C(=O)Cc3ccc(F)c(C(F)(F)F)c3)nc3ncccc3c2=O)cc1 (centres undefined),Potency,[1],inactive
same,Potency,[2],inactive
C=C1C(=O)OC[C@@H]1C/C=C(\C)CC1CC(C)C(=O)O1 (some centres undefined),Potency,[1],inactive
same,Potency,[2],inactive
CC1(C)CC[C@]2(C(=O)O)[C@H](O)C[C@]3(C)C(=CCC4[C@@]5(C)CC[C@H](O[C@@H]6O[C@H](CO[C@@H]7OC[C@H](O)[C@H](O)[C@H]7O[C@@H]7OC[C@H](O)[C@H](O)[C@H]7O)[C@@H](O)[C@H](O)[C@H]6O)C(C)(C)C5CC[C@]43C)[C@@H]2C1 (some centres undefined),outcome,[1],inactive [at 9.29 µM]
same,outcome,[2],inactive [at 9.29 µM]
CCN1CCN(Cc2ccc(NC(=O)c3ccc(C)c(Oc4ccnc5[nH]ccc45)c3)cc2C(F)(F)F)CC1,Potency,[1],16.4 µM (active)
same,Potency,[2],10.1 µM (active)
NC(=O)c1ccccc1Nc1ccnc(Nc2cccc(O)c2)n1,Potency,[1],1.3 µM (active)
same,Potency,[2],8.2 µM (active)
Cc1nc(C(=O)N2CCC[C@H]2Cc2nnc(-c3ccccc3)o2)c(-c2ccccc2F)s1,Potency,[1],inactive
same,Potency,[2],inactive
C=C1C(=O)OC2CC3(C)C(O)C(=O)C=C(C)C3CC12 (centres undefined),Potency,[1],inactive
same,Potency,[2],inactive
COc1cc(C(C)=O)c(OC)c2c1OC(C)(C)C=C2,Potency,[1],inactive
same,Potency,[2],inactive
C=C1C(=O)O[C@@H]2/C=C(/C)[C@@H](OC(C)=O)C/C=C(\C)C[C@@H](OC(=O)/C(=C/CO)CO)[C@@H]12,Potency,[1],inactive
same,Potency,[2],inactive
Cc1[nH]c2ccccc2c1CCNC(=O)c1cccs1,Potency,[1],inactive
same,Potency,[2],inactive
CC1(C)CCC2(C(=O)OC3OC(COC4OC(CO)C(O)C(O)C4O)C(O)C(O)C3O)CCC3(C)C(=CCC4C5(C)CCC(OC6OCC(O)C(O)C6O)C(C)(C)C5CCC43C)C2C1O (centres undefined),outcome,[1],inactive [at 9.29 µM]
same,outcome,[2],inactive [at 9.29 µM]
C=C(C)C1CCC2(C(=O)O)CCC3(C)C(CCC4C5(C)C(C=O)C(O)C(C)(C)C5CCC43C)C12 (centres undefined),Potency,[1],inactive
same,Potency,[2],inactive
C=C1CC[C@@H]2[C@](C)(CO)[C@H](O)CC[C@@]2(C)[C@@H]1C/C=C1/C(=O)OCC1OC(=O)/C(=C/CO)C(O)C[C@@H]1C(=C)CC[C@@H]2[C@](C)(CO)[C@H](O)CC[C@]21C (some centres undefined),Potency,[1],inactive
same,Potency,[2],inactive
O=C(O)CCc1nccc2c1[nH]c1ccccc12,Potency,[1],inactive
same,Potency,[2],inactive
O=C(CSc1nc2ccccc2c(=O)n1-c1ccccc1)Nc1ccc2c(c1)CCC2,Potency,[1],inactive
same,Potency,[2],inactive
COc1cc(O)cc(/C=C/c2cccc(O)c2)c1,Potency,[1],inactive
same,Potency,[2],inactive
CC1=CC2/C=C(\C)CCC(O)C/C=C/C(=O)OC23C(=O)NC(CC(C)C)C3C1C (centres undefined),Potency,[1],inactive
same,Potency,[2],inactive
C=C1C(=O)O[C@@H]2[C@H]1CC[C@H](C)[C@]1(CCC(=O)O1)C2(C)O (some centres undefined),Potency,[1],inactive
same,Potency,[2],inactive
COc1cccc(OCCCN)c1-c1cc(Nc2cnc(C#N)cn2)n[nH]1,Potency,[1],0.146 µM (active)
same,Potency,[2],1.3 µM (active)
O=C1NC(=O)C(c2cnc3ccccn23)=C1c1cn2c3c(cc(F)cc13)CN(C(=O)N1CCCCC1)CC2,Potency,[1],5.8 µM (active)
same,Potency,[2],16.4 µM (active)
COC(CCc1ccc(O)cc1)CC(=O)CCc1ccc(O)cc1 (centres undefined),Potency,[1],inactive
same,Potency,[2],inactive
Cc1cc2sc(NC(=O)Cc3ccccc3)nc2cc1Cl,Potency,[2],inactive
COc1ccc(C(=O)O[C@H]2C=COC=C3C=C4C(=O)N(C)C(=S)C(=O)N4[C@@H]32)cc1Oc1cc(C=O)ccc1O,Potency,[1],inactive
same,Potency,[2],inactive
C=CC(=O)Nc1cccc(Nc2nc(Nc3ccc(OCCOC)cc3)ncc2F)c1,Potency,[1],11.6 µM (active)
same,Potency,[2],7.31 µM (active)
C[C@H](Nc1cc2c(-c3ccc4c(c3)OCO4)noc2cn1)c1ccccc1,Potency,[1],inactive
same,Potency,[2],inactive
C=C1C(=O)O[C@@H]2[C@H]1CCC(C)=C(CCC(=O)O)[C@@]2(C)O,Potency,[1],inactive
same,Potency,[2],inactive
CC(=O)OC1C(O)CC2(C)C(CCC3(C)C2CC=C2C4C5(CCC(CO[C@@H]6O[C@H](CO)[C@@H](O)[C@H](O)[C@H]6O)(OC5=O)C4(C)O)C(O)CC23C)C1(C)C (some centres undefined),Potency,[1],inactive
same,Potency,[2],inactive
CCC(C)C1NC(=O)C(Cc2ccccc2)NC(=O)C(CCCCCC(=O)C(O)CO)NC(=O)C2CCCCN2C1=O (centres undefined),Potency,[1],inactive
same,Potency,[2],inactive
Cc1cn2cc(C(=O)N(C)CCO)cc(NC3CCOc4cccc(C)c43)c2n1 (centres undefined),Potency,[1],inactive
same,Potency,[2],inactive
CC(=O)C=C=C1C(C)(C)CC(O)CC1(C)O[C@@H]1O[C@H](CO[C@H]2OC[C@](O)(CO)[C@H]2O)[C@@H](O)[C@H](O)[C@H]1O (some centres undefined),Potency,[1],inactive
same,Potency,[2],inactive
C=C1CCC2[C@](C)(CCC[C@@]2(C)C=O)[C@H]1CC/C(C)=C/CO (some centres undefined),Potency,[1],inactive
same,Potency,[2],inactive
C=C1[C@H]2CC[C@H](C(=O)O)[C@@]23CC[C@H](C3)C1(C)C,Potency,[1],inactive
same,Potency,[2],inactive
CO[C@@H]1[C@H](O)CCC2(CO2)[C@H]1[C@@]1(C)O[C@@H]1CC=C(C)C (some centres undefined),Potency,[1],inactive
same,Potency,[2],inactive
CCNC(=O)C#Cc1ccc2c(C(=Nc3ccc(CN(C)C)cc3)c3ccccc3)c(O)[nH]c2c1,Potency,[1],0.0517 µM (active)
same,Potency,[2],0.651 µM (active)
CC1(CO)CC(O)[C@]2(C(=O)O)CCC34CC3(C=CC3[C@]5(C)C(CC[C@]34C)C(C)(CO)[C@@H](O)[C@H](O)[C@@H]5O)C2C1 (some centres undefined),Potency,[1],inactive
same,Potency,[2],inactive
COc1ccc(NC(=O)c2ccc(-c3ccc(-c4nnc(C)o4)cc3C)cc2)cc1N1CCN(C)CC1,Potency,[2],inactive
CC1OC(=O)C[C@@H]2C(C(=O)O)=CO[C@@H](O[C@H]3O[C@H](CO)[C@@H](O)[C@H](O)[C@H]3O)[C@H]12 (some centres undefined),Potency,[1],inactive
same,Potency,[2],inactive
COc1ccc(NC(=O)C2C[C@H](C)CC[C@H]2C(C)C)cc1 (some centres undefined),Potency,[1],inactive
same,Potency,[2],inactive
COc1ccc(C2=NC(c3ccc(Cl)cc3)C(c3ccc(Cl)cc3)N2C(=O)N2CCNC(=O)C2)c(OC(C)C)c1 (centres undefined),Potency,[1],inactive
same,Potency,[2],inactive
CC(C)(C)Sc1c(CC(C)(C)C(=O)O)n(Cc2ccc(Cl)cc2)c2ccc(OCc3ccc4ccccc4n3)cc12,Potency,[1],inactive
same,Potency,[3],31.2 µM (active)
COc1cc(N2CCC(O)CC2)ccc1Nc1nc(Nc2ccccc2S(=O)(=O)C(C)C)c2[nH]cnc2n1,Potency,[2],inactive
CC(C)C[C@@H](N)C(=O)N[C@H]1C(=O)N[C@@H](CC(N)=O)C(=O)N[C@H]2C(=O)N[C@H]3C(=O)N[C@H](C(=O)N[C@H](C(=O)O)c4cc(O)cc(O)c4-c4cc3ccc4O)[C@H](O)c3ccc(c(Cl)c3)Oc3cc2cc(c3O[C@@H]2O[C@H](CO)[C@@H](O)[C@H](O)[C@H]2O[C@H]2C[C@](C)(N)[C@H](O)[C@H](C)O2)Oc2ccc(cc2Cl)[C@H]1O,Potency,[1],inactive
same,Potency,[2],inactive
CCC(C)C(=O)OC12C(OC(C)=O)C(C)C3(O)C(C=C(CO)CC4(O)C(=O)C(C)=CC43)C1C2(C)C (centres undefined),Potency,[1],inactive
same,Potency,[2],inactive
CCOC(=O)CCNc1cc(N2CCc3ccccc3CC2)nc(-c2cccnc2)n1,Potency,[1],inactive
same,Potency,[2],inactive
C=C1C(=O)O[C@@H]2/C=C(\C)CC/C=C(/C=O)[C@H](OC)[C@@H](OC(=O)C(C)C)[C@@H]12,Potency,[1],inactive
same,Potency,[2],inactive
CC(C)n1nc(C#Cc2ccccc2)c2c(N)ncnc21,Potency,[1],14.6 µM (active)
same,Potency,[2],16.4 µM (active)
C=C1C(=O)OC2CC(C)C(CCC(C)O)=CCC12 (centres undefined),Potency,[1],inactive
same,Potency,[2],inactive
CN1c2c(nc(N)[nH]c2=O)NC[C@@H]1CNc1ccc(C(=O)N[C@@H](CCC(=O)O)C(=O)O)cc1,Potency,[1],inactive
same,Potency,[2],inactive
